Assay outcomes: PubChem, National Center for Advancing Translational Sciences (NCATS)
Most compounds without a hit are left out; they make up all but 12% or so of the library.
BAZ2B block: qHTS Assay for Inhibitors of BAZ2B; Potency, µM (top dose mostly 114 µM), for inactives: top-dose activity change, negative = inhibition, actives largely listed as inhibitors; Bromodomain adjacent to zinc finger domain protein 2B (Homo sapiens), Q9UIF8; AID 504333, 2011; 360,000 compounds, 4.4% hits; AlphaScreen BAZ2B-H3K14Ac peptide displacement; further: on the % scale 0 is the no-effect control and ±100 the full control effect; nearly all actives have a fitted effect of over 60% in size
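Protein-peptide AlphaScreen: BAZ2B 50 nM, b-H3K14Ac 50 nM, 1x PBS pH 7.4 + 0.01% Tween-20. Preincubation 30 min RT; cpd 30 min RT (top 110 uM); beads 20 min RT, light-protected.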
HP1b binding inh: HTS for Inhibitors of HP1-beta Chromodomain Interactions with Methylated Histone Tails | Chromobox protein homolog 1 (Homo sapiens), P83916 | AID 540317, 2011 | Potency, µM (series often up to 114 µM), for the others: at the highest dose activity change, negative = inhibition, most hits filed as inhibitors | AlphaScreen HP1-beta / biotin-H3K9me3 peptide binding | 390,000 compounds, 0.56% hits; further: nearly all actives have a fitted effect of over 70% in size
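Compound inhibition of the preformed complex between 50 nM HP1-beta and 50 nM biotinylated H3K9me3 peptide was read by AlphaScreen. Buffer was PBS pH 7.4 with 0.01% Tween-20. Incubations ran 30 min at room temperature, with 10 ug/mL donor/acceptor beads.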
L3MBTL1 block: qHTS Assay for the Inhibitors of L3MBTL1; Lethal(3)malignant brain tumor-like protein 1 (Homo sapiens), Q9Y468; Potency, µM (doses to about 57.1 µM), inactives show at the top dose activity, negative = inhibition, most hits filed as inhibitors; AID 485360, 2010; 230,000 compounds, 0.66% hits; AlphaScreen L3MBTL1–H3K9me1 peptide binding; further: on the % scale 0 is the no-effect control and ±100 the full control effect; nearly all actives have a fitted effect of over 60% in size
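First, the protein-peptide complex forms for 30 min at room temperature (L3MBTL1 50 nM, biotinylated H3K9me1 peptide 75 nM). Next, compounds are pin-transferred and incubated 30 min. Finally, AlphaScreen beads are added and read after 30 min.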
JMJD2A Tudor: qHTS Assay for Inhibitors of JMJD2A-Tudor Domain | Lysine-specific demethylase 4A (Homo sapiens), O75164 | AlphaScreen JMJD2A-Tudor / H3K4me3 peptide binding | Potency, µM (series often up to 114 µM), for the others: at the highest dose activity change, negative = inhibition, usual class: inhibitors | 390,000 compounds, 4.4% hits; further: on the % scale 0 is the no-effect control and ±100 the full control effect; nearly all actives have a fitted effect of over 50% in size
Sfp inh: qHTS Assay for Inhibitors of Bacillus subtilis Sfp phosphopantetheinyl transferase (PPTase) | 4'-phosphopantetheinyl transferase ffp (Bacillus subtilis), Q9F4F7 | Biochemical Sfp PPTase activity, qHTS | Potency, µM, for inactives: largest response in the series, negative = inhibition, usual class: inhibitors | 310,000 compounds, 3.5% hits | AID 1490, 2009;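 further: the enzyme is Sfp with the accession as filed and its product quenches rhodamine fluorescence; 0% = enzyme reaction without inhibitor and -100% = no enzyme wells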
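Compounds were incubated with enzyme (final 15 nM) for 15 min at room temperature before substrate addition started the reaction. Fluorescence at 525 nm excitation, 598 nm emission was recorded immediately and after 30 minutes.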
G9a block: qHTS Assay for Inhibitors of Histone Lysine Methyltransferase G9a. Histone-lysine N-methyltransferase EHMT2 (Homo sapiens), Q96KQ7. Potency, µM (top dose mostly 102 µM), without a hit: at the top dose activity, negative = inhibition, hits mostly inhibitors. G9a H3K9 monomethylation, AlphaScreen, 2 h. AID 504332, 2011. 350,000 compounds, 8.8% hits; further: on the % scale 0 is the no-effect control and ±100 the full control effect; nearly all actives have a fitted effect of over 75% in size
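Compounds were preincubated with 20 nM G9a for 15 min, after which biotinylated H3K9 peptide (500 nM) and SAM (20 uM) started a 2 h room-temperature reaction. Monomethylated product was quantified by antibody-based AlphaScreen chemiluminescence.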
* = called active by the depositor; ? = inconclusive; . = not tested or not shown; [ ] = another dose, or the depositor's remark. The call rests on the fitted dose curve; in most records, active means well fitted curve in the direction sought with a large enough effect; inconclusive means small, poorly fitted or top-dose-only effect, or another doubt; inactive means no such curve, though single readings can be large; an effect the other way counts as inactive or inconclusive. Potency means the concentration at half of the fitted maximal effect.

SMILES	BAZ2B block	HP1b binding inh	L3MBTL1 block	JMJD2A Tudor	Sfp inh	G9a block
COc1ccccc1CNC(=O)C1CCN(S(=O)(=O)c2cccc([N+](=O)[O-])c2)CC1	-9%	25%	.	-5%	10%	12%[59 µM]
COc1ccccc1N1CCN(/N=C/c2ccc(OC)c(OC)c2OC)CC1	32µM*	-2%	-4%	?	9%	35µM*
CCOC(=O)N1CCN(S(=O)(=O)c2ccc(C(=O)N(CCN(CC)CC)c3nc4ccc(C)cc4s3)cc2)CC1	?	-18%	.	?	-9%	50µM*
O=C(O)c1cccc(-c2ccc(/C=N/NC(=O)C3COc4ccccc4O3)o2)c1 (centres undefined)	?	8%	?	-16%	28µM*	40µM*
CN(CC(=O)Nc1cccc(F)c1)C(=O)c1ccc(N2CCCC2)c([N+](=O)[O-])c1	?	-22%	-2%	?	.	50µM*
C=C(C)C(O)/C=C/c1ccc(OC)cc1 (centres undefined)	.	.	.	.	-7%	.
Cc1cc(Cl)ccc1NS(=O)(=O)c1ccc2c(c1)CCN2S(C)(=O)=O	2%	23%[57 µM]	.	-5%	.	8%[59 µM]
O=C(O)c1cccc(N/N=C/c2cccs2)c1	-35%	18%	-20%	-11%[57.1 µM]	0%	-4%[59 µM]
COc1ccc(-c2noc(COc3cc(C)c(Br)c(C)c3)n2)cc1OC	8%	47%	.	13%	.	18%[59 µM]
CCOC(=O)CNC(=O)c1sc2nc(C)cc(C)c2c1N	-1%	50%	1%	17%	7%	50µM*
CCCCOc1cccc(C(=O)N(Cc2cccs2)c2ccc(OC)cc2)c1	97%	85%	.	56%	.	70%[59 µM]
CS(=O)(=O)CC[C@@H](C(=O)NCCc1ccccc1)N1Cc2ccccc2C1=O	-6%	32%	.	-5%	.	6%[59 µM]
CCn1c(C)[n+](CC)c2ccc(C(=O)N(C)c3ccccc3)cc21	-27%	30%	4%	-1%	-7%	35µM*
COC(=O)c1ccc(N2CCCCC2)c(NS(=O)(=O)c2ccc(C)cc2)c1	9%	32%	.	6%	-4%	5%
COc1cccc2c1C1COC3C4CC(C(=O)O)C(C(C2)N13)N4C (centres undefined)	.	22%	.	13µM*	.	.
CC1(O)CC2C(CC1O)C2(C)C (centres undefined)	.	.	.	.	0%	.
